Measured values published in PubChem BioAssay AID1671202 (University of Kansas High Throughput Screening Laboratory, 2021).
Where “and” joins values, the source holds several entries; their conditions need not be identical. Equal values may be shown once. The campaign covered roughly 190,000 compounds. About 6,900 (3.6%) were called active. The sample holds actives, similar compounds and a random draw of the others, so the mix is not that of the screen. No stated cut-off is given here; in the data, active means inhibition above about 50%; inactive means the rest. The source holds several records for some structures; these can differ, active in one and inactive in another.

Biological target: Huntingtin (Homo sapiens) (UniProt P42858)
Assay: mutant huntingtin-calmodulin interaction inhibitors – biochemical, AlphaScreen, primary screen (AID 1671202);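 on inhibition: 0% = both proteins with DMSO and 100% = one protein alone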
Settings: AlphaScreen His-mHTT/GST-CaM binding, luminescence; at 15 µM, stronger effect = higher value

Huntingtin (Homo sapiens), sequence (P42858 whole entry, looked up, stated change not applied): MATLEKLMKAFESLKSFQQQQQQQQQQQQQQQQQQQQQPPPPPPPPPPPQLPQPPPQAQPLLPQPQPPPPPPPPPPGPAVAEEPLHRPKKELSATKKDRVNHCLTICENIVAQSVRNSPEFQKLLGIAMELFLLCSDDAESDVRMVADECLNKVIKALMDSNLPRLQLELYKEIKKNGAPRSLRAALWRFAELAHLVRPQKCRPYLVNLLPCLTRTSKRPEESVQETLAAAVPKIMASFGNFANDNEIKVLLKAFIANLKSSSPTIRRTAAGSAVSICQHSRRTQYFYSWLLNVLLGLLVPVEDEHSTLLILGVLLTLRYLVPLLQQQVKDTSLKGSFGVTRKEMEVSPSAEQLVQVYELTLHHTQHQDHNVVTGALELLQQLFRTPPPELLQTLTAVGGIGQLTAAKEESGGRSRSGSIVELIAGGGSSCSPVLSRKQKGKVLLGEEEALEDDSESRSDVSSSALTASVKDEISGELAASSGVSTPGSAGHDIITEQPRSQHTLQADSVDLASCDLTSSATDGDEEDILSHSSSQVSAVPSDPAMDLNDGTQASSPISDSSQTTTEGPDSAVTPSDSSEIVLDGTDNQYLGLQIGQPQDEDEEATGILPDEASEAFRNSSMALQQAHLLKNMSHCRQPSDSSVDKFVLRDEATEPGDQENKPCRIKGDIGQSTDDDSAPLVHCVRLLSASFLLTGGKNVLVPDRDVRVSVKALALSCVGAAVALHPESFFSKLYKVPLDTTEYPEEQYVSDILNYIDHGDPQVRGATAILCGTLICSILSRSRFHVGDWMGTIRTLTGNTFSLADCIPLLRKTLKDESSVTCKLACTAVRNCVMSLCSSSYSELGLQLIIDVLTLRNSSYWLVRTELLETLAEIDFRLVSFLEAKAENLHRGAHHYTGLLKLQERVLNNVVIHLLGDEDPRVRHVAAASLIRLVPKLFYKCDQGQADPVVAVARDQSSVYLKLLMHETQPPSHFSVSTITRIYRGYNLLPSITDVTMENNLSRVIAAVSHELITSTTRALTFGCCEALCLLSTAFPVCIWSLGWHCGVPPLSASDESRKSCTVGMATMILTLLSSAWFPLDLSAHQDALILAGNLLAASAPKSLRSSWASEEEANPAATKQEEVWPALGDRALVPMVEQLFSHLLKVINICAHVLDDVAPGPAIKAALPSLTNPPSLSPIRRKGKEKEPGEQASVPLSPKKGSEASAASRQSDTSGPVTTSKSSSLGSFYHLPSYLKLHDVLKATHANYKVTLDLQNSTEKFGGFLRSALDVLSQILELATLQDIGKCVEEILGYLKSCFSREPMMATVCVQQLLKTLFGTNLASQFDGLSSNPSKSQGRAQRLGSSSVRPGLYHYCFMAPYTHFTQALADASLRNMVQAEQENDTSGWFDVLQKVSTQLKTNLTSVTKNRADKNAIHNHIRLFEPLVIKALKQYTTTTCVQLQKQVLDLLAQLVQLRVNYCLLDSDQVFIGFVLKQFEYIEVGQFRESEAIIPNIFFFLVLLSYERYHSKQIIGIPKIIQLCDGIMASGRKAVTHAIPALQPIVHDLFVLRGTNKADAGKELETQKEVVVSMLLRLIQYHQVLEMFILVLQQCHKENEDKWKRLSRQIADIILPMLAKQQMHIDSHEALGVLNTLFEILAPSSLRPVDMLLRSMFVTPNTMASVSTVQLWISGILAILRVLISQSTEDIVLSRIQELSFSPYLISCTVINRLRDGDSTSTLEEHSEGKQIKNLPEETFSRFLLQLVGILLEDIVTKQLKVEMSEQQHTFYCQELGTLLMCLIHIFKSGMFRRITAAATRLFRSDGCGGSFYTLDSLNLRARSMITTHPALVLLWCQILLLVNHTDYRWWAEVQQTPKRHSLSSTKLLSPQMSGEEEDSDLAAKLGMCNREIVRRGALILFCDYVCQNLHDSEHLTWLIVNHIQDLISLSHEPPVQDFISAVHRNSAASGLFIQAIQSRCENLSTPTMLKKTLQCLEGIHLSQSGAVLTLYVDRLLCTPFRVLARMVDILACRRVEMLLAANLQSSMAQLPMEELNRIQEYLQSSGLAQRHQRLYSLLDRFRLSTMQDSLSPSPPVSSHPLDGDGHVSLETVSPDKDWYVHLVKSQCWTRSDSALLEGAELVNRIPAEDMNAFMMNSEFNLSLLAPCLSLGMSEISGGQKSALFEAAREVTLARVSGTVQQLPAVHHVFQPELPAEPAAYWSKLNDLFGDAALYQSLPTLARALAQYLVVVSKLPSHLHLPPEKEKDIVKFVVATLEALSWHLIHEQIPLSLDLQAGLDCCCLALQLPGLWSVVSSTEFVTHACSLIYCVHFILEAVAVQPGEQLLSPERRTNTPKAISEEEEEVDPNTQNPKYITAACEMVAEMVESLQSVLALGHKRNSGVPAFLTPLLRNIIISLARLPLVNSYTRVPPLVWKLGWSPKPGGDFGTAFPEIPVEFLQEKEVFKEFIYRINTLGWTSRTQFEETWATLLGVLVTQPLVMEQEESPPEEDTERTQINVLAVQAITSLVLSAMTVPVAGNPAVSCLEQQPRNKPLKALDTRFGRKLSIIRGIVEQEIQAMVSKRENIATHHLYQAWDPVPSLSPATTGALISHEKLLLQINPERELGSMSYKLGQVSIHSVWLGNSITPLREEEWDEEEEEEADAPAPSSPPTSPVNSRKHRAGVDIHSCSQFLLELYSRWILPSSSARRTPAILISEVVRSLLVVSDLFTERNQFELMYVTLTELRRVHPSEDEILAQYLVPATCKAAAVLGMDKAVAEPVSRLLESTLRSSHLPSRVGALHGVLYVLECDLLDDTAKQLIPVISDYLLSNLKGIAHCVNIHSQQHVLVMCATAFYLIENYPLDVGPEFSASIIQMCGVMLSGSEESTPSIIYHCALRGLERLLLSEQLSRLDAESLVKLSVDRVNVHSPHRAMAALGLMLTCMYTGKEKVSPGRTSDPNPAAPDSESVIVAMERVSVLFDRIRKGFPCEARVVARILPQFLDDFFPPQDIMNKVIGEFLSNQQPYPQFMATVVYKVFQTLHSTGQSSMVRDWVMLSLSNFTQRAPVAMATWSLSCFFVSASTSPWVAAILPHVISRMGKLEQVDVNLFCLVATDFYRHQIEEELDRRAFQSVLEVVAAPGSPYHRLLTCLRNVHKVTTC

| SMILES | inhibition |
| --- | --- |
| Cc1cccc(N2CCN(C(=O)CCC3CCCN(C(=O)Nc4ccccc4)C3)CC2)c1C (stereo not given) | 47% (inactive) |
| COc1cccc(NC(=O)c2cc3cc4cc(OC)ccc4nc3s2)c1 | 7% (inactive) |
| CN1CC=C2C(C#N)=C(N)C(C#N)(C#N)C(c3ccc(F)cc3)C2C1 (stereo not given) | 6% (inactive) |
| Cc1ccc(C)c(CNC(=O)c2cc3n(n2)CCCN(Cc2ccc(F)cc2)C3=O)c1 | 50.5% (active) |
| O=S(=O)(NCCN1CCOCC1)c1ccc(I)cc1 | -0.7% (inactive) |
| COc1ccc(C2C(=C(O)c3ccc(C)cc3)C(=O)C(=O)N2c2ccccn2)cc1 (stereo not given) | 2.6% (inactive) |
| Brc1ccc(CNC23CN4CN(CN(C4)C2)C3)cc1 | 2% (inactive) |
| CC1(C)C2CCC1(C)C(OCC(O)CN1CCOCC1)C2 (stereo not given) | 2.6% (inactive) |
| N#CC1=C(N)C(C#N)(C#N)C(c2ccc(C3C4CCCC=C4C(C#N)=C(N)C3(C#N)C#N)cc2)C2CCCC=C12 (stereo not given) | 81.2% (active) |
| COc1cc(N)ccc1NS(=O)(=O)c1ccc(C)cc1 | 10.8% (inactive) |
| CC1=C/C(=N\Oc2ccc3noc4c3c2C(=O)c2ccccc2-4)C(C(C)C)=CC1=O | active |
| O=C(CCC(=O)N1CC2CCCN2c2ccccc21)NCCCN1CCCC1 (stereo not given) | 71.5% (active) |
| O=C(Nc1nc(-c2ccc([N+](=O)[O-])cc2)cs1)c1ccc(Cl)cc1 | 0.3% (inactive) |
| O=C1c2ccccc2-c2onc3c(N4CCCC4)ccc1c23 | 64% (active) |
| CCC(=O)N1CCc2ccccc2C1C(=O)NCc1ccc(OC)cc1 (stereo not given) | 3.87% (inactive) |
| O=S1(=O)CC(N2CCC(Cc3ccccc3)CC2)CN1Cc1ccccc1 (stereo not given) | 19.9% (inactive) |
| O=C(Nc1ccc(Cl)cc1)c1ccc(N2CC3CC(C2)c2cccc(=O)n2C3)c([N+](=O)[O-])c1 (stereo not given) | 6% (inactive) |
| Cn1c(/C=C/c2ccc(Cl)cc2)nc2ccccc21 | -18.9% (inactive) |
| Cc1ccc(C)c(C(O)=C2C(=O)C(=O)N(CCCN3CCOCC3)C2c2ccncc2)c1 (stereo not given) | -2.8% (inactive) |
| CCOc1ccc(/C=C(\C#N)c2nc3ccc(C)cc3[nH]2)cc1OC | 5.8% (inactive) |
| Cc1cc(NC(=O)N2CC3CCCN3c3ccccc32)ccc1Br (stereo not given) | 87% (active) |
| COc1ccc(NC(=O)c2cc(S(=O)(=O)NCCc3ccc(Cl)cc3)ccc2F)cc1 | 20% (inactive) |
| O=C(NCCC1=CCCCC1)C1CCCN(Cc2nc(-c3ccncc3)no2)C1 (stereo not given) | -3.8% (inactive) |
| COc1ccc(OC)c2[nH]c(=O)c(CCNC(=O)c3ccc(C)c(C)c3)cc12 | 28% (inactive) |

| SMILES | inhibition |
| --- | --- |
| COc1ccccc1OCCCCOc1ccccc1OC | -8.5% (inactive) |
| CC(=O)N1CCc2cc(Br)cc(S(=O)(=O)NCCc3ccccc3)c21 | 20% (inactive) |
| O=C(COc1coc(CN2CCc3ccccc32)cc1=O)NCc1ccco1 | 19.5% (inactive) |
| O=C(Nc1ccccc1-c1nc2ccccc2[nH]1)c1ccccc1Cl | 45.7% (inactive) |
| COc1cc(OC)c2c(c1)OC(=O)CC2c1cc(OC)c(OC)c(OC)c1 (stereo not given) | 3.2% (inactive) |
| CC(C)NC(=O)N1CCCC(c2cccc(C(=O)NCc3ccc(Cl)cc3)c2)C1 (stereo not given) | 2.21% (inactive) |
| Cc1cccc(C2C3=C(CCCC3=O)N=C3c4ccccc4C(=O)C32)c1 (stereo not given) | 8% (inactive) |
| CCn1c(C2CCN(C(=O)Nc3ccc(Br)c(C)c3)C2)nc2cccnc21 (stereo not given) | 25.2% (inactive) |
| COc1ccc(C(=O)NCCc2ccc(S(N)(=O)=O)cc2)cc1OC | 9.3% (inactive) |
| O=C1C2CC=CCC2C(=O)N1c1ccc(F)c([N+](=O)[O-])c1 (stereo not given) | -1% (inactive) |
| COc1cccc(C2C3=C(Nc4c2c(=O)n(C)c(=O)n4C)c2ccccc2C3=O)c1OC (stereo not given) | 27% (inactive) |
| CC1CCN(CCNC(=O)CN2C(=O)C3CCCN3C(=O)c3ccc(F)cc32)CC1 (stereo not given) | 1.11% (inactive) |
| Cc1nnc2ccc(S(=O)(=O)N(Cc3ccccc3)c3ccc(F)cc3)cn12 | -2.4% (inactive) |
| Cc1n[nH]c(=O)nc1N/N=C/c1cccs1 | active |
| COc1ccc(-c2ncc3c(n2)CCN(C(=O)c2cccc(OC)c2)C3)cc1 | 11.1% (inactive) |
| COc1cccc(C(=O)NC(c2cccc([N+](=O)[O-])c2)c2cc(Cl)c3cccnc3c2O)c1 (stereo not given) | 19% (inactive) |
| COc1ccc(-c2nc(-c3cccc(-c4ccnn4C)c3)no2)cc1F | -14.7% (inactive) |
| O=C(/C(=C1\Nc2ccc([N+](=O)[O-])cc2N1)[N+](=O)[O-])N1CCCCC1 | 8% (inactive) |
| Cc1ccc(C(=O)N2CCC(CCNS(=O)(=O)c3ccc(C(C)C)cc3)CC2)cc1 | 53.6% (active) |
| COc1cccc(C=C2Oc3c(ccc(O)c3CN(C)Cc3ccccc3)C2=O)c1OC | 93.1% (active) |
| Cc1nc(-c2ccc(N3CCN(C(=O)C4CCCO4)CC3)nc2)no1 (stereo not given) | -5.6% (inactive) |
| O=C(NCc1ccc(F)cc1)c1cccc(N2CCNC(c3ccccc3)C2)n1 (stereo not given) | 44.2% (inactive) |
| CC1=C(C(=O)Nc2cccnc2)C(c2ccccn2)n2nc(SCc3ccccc3)nc2N1 (stereo not given) | 5% (inactive) |
| N#Cc1cccc(S(=O)(=O)NCCC2CCN(C(=O)c3ccccc3)CC2)c1 | 34.6% (inactive) |

| SMILES | inhibition |
| --- | --- |
| CCCCN(CC)S(=O)(=O)c1ccc(Cl)cc1 | -36.2% (inactive) |
| O=C(c1ccccc1)N1CCCC(c2ccnc(Nc3ccccc3)n2)C1 (stereo not given) | 43.6% (inactive) |
| Cc1cccc(N=C/C=C/c2ccc([N+](=O)[O-])cc2)c1 | 72% (active) |
| COC(=O)C1CN(CCc2ccccc2)CCS(=O)(=O)N1Cc1ccc(F)cc1 (stereo not given) | 50.6% (active) |
| Cc1ccc(F)cc1NC(=O)Cc1nn(C)c(=O)c2ccccc12 | 3% (inactive) |
| CCc1cccc(NC(=O)N2CCc3c(nc4cc(-c5ccc(OC)cc5)[nH]n4c3=O)C2)c1 | 26.8% (inactive) |
| Cc1cccc(CNC(=O)CN2C(=O)C3CCCN3C(=O)c3cccc(C)c32)c1 (stereo not given) | -6.69% (inactive) |
| CC(C)NC(=O)c1cn(-c2ccc(F)cc2)nn1 | 3.4% (inactive) |
| CCN(CC)CCNC(=O)c1cn(C2CCCCC2)c(=O)c2c1c1ccccc1n2C | 6% (inactive) |
| COc1ccc(C2=NOC(C(=O)N3CCC4(CC3)OCCO4)C2)cc1OC (stereo not given) | -8.22% (inactive) |
| Cc1ccccc1-c1noc(C2CCCN2C(=O)Nc2ccccc2Cl)n1 (stereo not given) | -25.4% (inactive) |
| Cc1[nH]c(=O)[nH]c(=O)c1S(=O)(=O)Nc1ccccn1 | -4% (inactive) |
| COCC(C)(O)CNC(=O)C(=O)NCc1ccc(C)cc1 (stereo not given) | -17.7% (inactive) |
| COc1cc(/C=C2\C(=O)Nc3ccc(Br)cc32)ccc1O | 100% (active) |
| O=C(c1cccnc1)N1CCCC1c1nc(-c2cccc(C(F)(F)F)c2)no1 (stereo not given) | 27.6% (inactive) |
| CCCN1CCn2cc(C(=O)NCc3cccc(OC)c3)nc2C1 | 4.35% (inactive) |
| COc1ccc(C2CC(C(F)(F)F)n3ncc(C(=O)Nc4cc(C)ccc4C)c3N2)cc1OC (stereo not given) | 27% (inactive) |
| Cc1ccc2c(c1)NC1(CCN(C(=O)c3ccccc3)CC1)c1cccn1-2 | 84.3% (active) |
| COc1cc2c(cc1OC)C(COc1ccc(F)cc1)N(C(=O)c1ccccc1F)CC2 (stereo not given) | 67% (active) |
| O=[N+]([O-])c1cc(S(=O)(=O)CCCN2CCOCC2)ccc1F | 97% (active) |
| CN1CCC(NC(=O)C2CCN(c3nc4ccc(-c5ccsc5)nc4s3)CC2)CC1 | 70.8% (active) |
| COc1cc(NC(=O)c2noc3c2CCCC3)cc(OC)c1OC | 1.68% (inactive) |
| Cc1cc(C)c(NC(=O)CNC2CC(C)(C)NC(C)(C)C2)c(C)c1 | -6.9% (inactive) |
| O=C(c1cccc(-n2cnnn2)c1)N1CCN(c2ccc(-c3cccs3)nn2)CC1 | 2.8% (inactive) |

| SMILES | inhibition |
| --- | --- |
| CCOc1ccccc1NC(=O)N1CCC(N2CCN(Cc3ccccc3)C2=O)CC1 | 4.68% (inactive) |
| CC1=C(C#N)C(=O)NC(=O)/C1=C\c1ccc(-c2cccc(Cl)c2)o1 | 37% (inactive) |
| O=C(Cc1ccccc1Cl)NCC1CCN(c2cc(-c3ccncc3)[nH]n2)CC1 | -5.18% (inactive) |
| CCOc1cc(/C=C2\C(=O)NC(=O)N(c3ccc(F)cc3)C2=O)ccc1O | 5% (inactive) |
| O=C(Nc1ccc(Cl)cc1)c1cc2n(n1)C(C(F)(F)F)CC(c1cccs1)N2 (stereo not given) | -2% (inactive) |
| CCOCCCNC(=O)C1(C)CCC(=O)N1c1ccc(F)cc1C (stereo not given) | -2.61% (inactive) |
| COc1ccc(C(=O)N2CCC(c3nc(CNC(=O)C4CCC4)cs3)CC2)cc1 | 5.04% (inactive) |
| Cn1c(COc2ccc(Cl)cc2)nc2ccccc2c1=O | 61.9% (active) |
| O=C(CSc1nc2[nH]ncc2c(=O)n1-c1ccccc1)NCc1cccc(Cl)c1 | 8% (inactive) |
| Cn1cccc1C(=O)N1CCc2nc3cc(-c4ccccc4)[nH]n3c(=O)c2C1 | 25.2% (inactive) |
| Cc1cc(OCC(=O)Nc2ccc(Cl)cn2)ccc1Cl | -7% (inactive) |
| CC(C)N1COc2ccc3c(=O)c(-c4ccccc4)coc3c2C1 | -2.5% (inactive) |
| COc1cccc2sc(N(C)CC(=O)Nc3nc(C)cs3)nc12 | -3% (inactive) |
| COc1cccc(N/C=C(\C#N)c2nc(-c3ccc(Cl)cc3)cs2)c1 | -2% (inactive) |
| COc1ccc2nc3sc(C(=O)NCc4ccco4)cc3cc2c1 | 61% (active) |
| CCN1c2ccc(C)cc2C(=O)NC12CCN(C(=O)c1cccc(C)c1)CC2 | -2.5% (inactive) |
| CCNc1nccc(N2CCC(CC(=O)NCc3cccc(Cl)c3)CC2)n1 | 7.56% (inactive) |
| CC1(C(=O)NCC2CCCO2)CCC(=O)N1Cc1cccs1 (stereo not given) | 3% (inactive) |
| CCOc1ccccc1C1CC(c2ccccc2)Nc2nc(N)nn21 (stereo not given) | 18.6% (inactive) |
| CC(C)(C)NC(NC(=O)c1ccc(Br)cc1)C(Cl)(Cl)Cl (stereo not given) | -11% (inactive) |
| CCOc1ccc(-c2cc(C(=O)NCc3ccccn3)c3ccccc3n2)cc1 | -9.8% (inactive) and 70% (active) |
| N#C/C(=C\c1cccs1)c1nc(-c2ccc3c(c2)OCO3)cs1 | -4.4% (inactive) |
| CCn1c(SCC(=O)Nc2ccc(Br)cc2)nnc1-c1cc(OC)cc(OC)c1 | 4.9% (inactive) |
